Assay outcomes deposited in PubChem by National Center for Advancing Translational Sciences (NCATS).
TrxR1 substrate: substrates of rat thioredoxin reductase 1; purified TrxR1 substrate turnover, NADPH consumption readout; O89049; actives 0.01% (n = 390,000); Potency, µM (highest dose often 114 µM); AID 588456; note: nearly all actives have a fitted effect of over 50% in size
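Rat TrxR1, dispensed at 90 nM, was prereduced with 400 uM NADPH (final) for 5 min at ~22 deg C, then incubated with compound 15 min before 400 uM selenite. A first-read NADPH fluorescence drop versus no-compound background flagged substrates.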
mIDH1 inhibitor: human IDH1 R132H inhibition. IDH1-R132H enzyme, NADPH consumption, diaphorase/resazurin fluorescence. Potency, µM (series often up to 76.6 µM), usual class: inhibitors. actives 0.093% (n = 390,000); note: nearly all actives have a fitted effect of over 65% in size
Target sequence (O75874 whole entry R132H, stated change not applied): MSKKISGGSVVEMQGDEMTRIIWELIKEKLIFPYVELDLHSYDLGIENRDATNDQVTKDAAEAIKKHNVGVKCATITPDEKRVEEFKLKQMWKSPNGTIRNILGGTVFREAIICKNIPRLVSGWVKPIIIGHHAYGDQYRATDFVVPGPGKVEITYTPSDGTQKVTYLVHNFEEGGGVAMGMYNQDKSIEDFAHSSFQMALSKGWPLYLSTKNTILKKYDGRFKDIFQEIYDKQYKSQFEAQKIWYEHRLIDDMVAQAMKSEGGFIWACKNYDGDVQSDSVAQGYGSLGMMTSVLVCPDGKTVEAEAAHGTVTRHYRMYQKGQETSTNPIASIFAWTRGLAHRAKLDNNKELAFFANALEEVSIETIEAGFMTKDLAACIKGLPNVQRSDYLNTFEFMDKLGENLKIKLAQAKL
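IDH1-R132H (0.5 ug/mL dispensed) in pH 7.5 Tris buffer was preincubated 30 min with compound, then given a substrate mix of 0.016 mM NADPH and 2 mM alpha-KG for 80 min at room temperature; remaining NADPH was read by diaphorase/resazurin fluorescence.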
BRCA1 expr up: increases BRCA1 expression; MCF7-BRCA1-FFLuc reporter, luminescence, 48 h; response scale: scaled: vehicle 0%, 10 µM genistein 100%; Potency, µM (series often up to 46.1 µM), most hits filed as activators; actives 1.1% (n = 380,000); AID 624202; note: nearly all actives have a fitted effect of over 80% in size
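Activators of BRCA1 expression were detected as increased firefly luciferase luminescence in engineered MCF7 cells after 48 h compound incubation. Signals were scaled to genistein 10 microM as full activation.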
IL-2 act: activates IL-2 in a cell-based reporter assay | AID 652025 | activation, % (series mostly up to about 46 µM) | actives 0.065% (n = 360,000) | IL-2 activation reporter assay, cell-based qHTS; stimulated with anti-CD3/CD4/CD28 beads; in transgenic mouse T cells; in the data active = activation above about 50%; inconclusive = mostly about 30% to 49%
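Unstimulated transgenic mouse T cells; 60-min compound exposure; bead-based TCR/CD4/CD28 stimulation; 18 h culture, 37 degrees C; dual fluorescence (EGFP, DsRed) plate cytometry.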
rTrxR1 inhibitor: blocks rat thioredoxin reductase 1. O89049. recombinant rTrxR1, NADPH fluorescence consumption, selenite substrate. Potency, µM (top dose mostly 114 µM), actives largely listed as inhibitors. actives 1% (n = 390,000). AID 588453; note: nearly all actives have a fitted effect of over 65% in size
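Rat TrxR1 (90 nM in the dispensed reagent) was pre-reduced with 400 uM NADPH for 5 min at room temperature, then incubated with compound for 15 min. After 400 uM selenite was added, NADPH fluorescence (Ex 340/Em 450 nm) was followed for 8 min.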
Giardia kill: Giardia lamblia killing; Giardia lamblia trophozoite viability; activity change, % at 7.66 µM, hits read low; actives 0.15% (n = 340,000); AID 540267; in the data active = activity change below about -80%; inconclusive = between about -30% and that limit;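 note: parasites exposed to compound for two days anaerobically before the ATP read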
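Luminescence from cellular ATP indicates surviving trophozoites (100 cells/well) following 48 hrs anaerobic compound treatment at 37 deg C; signal develops 15-30 min at room temperature.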
A number is an active result; – = inactive; ? = inconclusive; · = no result shown; ! = not confirmed by another sample. In the library only some 2.2% were active in any assay of this set; here they are far more common. Unless noted, calls come from the whole dose curve; as a rule, active = well fitted curve in the direction sought with a large enough effect; inconclusive = small, poorly fitted or top-dose-only effect, or another doubt; inactive = no such curve, though single readings can be large; an effect the other way counts as inactive or inconclusive.

SMILES | TrxR1 substrate | mIDH1 inhibitor | BRCA1 expr up | IL-2 act | rTrxR1 inhibitor | Giardia kill
CCN(CC)c1ncnc2c1ncn2[C@@H]1O[C@H](COP(=O)(O)OP(=O)(O)C(Br)(Br)P(=O)(O)O)[C@@H](O)[C@H]1O | – | · | · | · | – | ·
O=C1NC(=O)N(CCC2=CCCCC2)C(=O)/C1=C\c1cccs1 | – | – | – | – | 7.1µM | –
CCN(CC)c1ccc(CC2C(=O)N(C)C(=O)N(C)C2=O)cc1 | – | – | – | – | 32µM | –
CCCN1CCCC(c2cccc(O)c2)C1 (stereo not given) | · | · | · | · | – | ·
NC(=O)CI | – | · | · | · | – | ·
Cc1ccc(/C=C2\C(=O)NC(=O)N(CC3CCCO3)C2=O)s1 (stereo not given) | – | – | – | – | 40µM | –
Cc1cc(=O)oc2c3c(cc(OCC(=O)N4CCC[C@H]4C(=O)O)c12)OC(C)(C)CC3 | – | – | – | – | ? | –
CN(C)[C@@H]1C(=O)C(C(N)=O)=C(O)[C@@]2(O)C(=O)C3=C(O)c4c(O)cccc4[C@@](C)(O)C3C[C@@H]12 (stereo not given in full) | – | – | – | – | – | ?
CNC(CC(C)C)C(=O)NC1C(=O)NC(CC(N)=O)C(=O)NC2C(=O)NC3C(=O)NC(C(=O)NC(C(=O)O)c4cc(O)cc(O)c4-c4cc3ccc4O)C(O)c3ccc(c(Cl)c3)Oc3cc2cc(c3OC2OC(CO)C(O)C(O)C2OC2C[C@](C)(N)C(O)C(C)O2)Oc2ccc(cc2Cl)C1O (stereo not given in full) | – | – | – | – | – | –
C[C@@H]1C[C@@H]([C@H](O)CC2CC(=O)NC(=O)C2)C(=O)[C@@H](C)C1 | – | – | – | – | – | -82
COc1ccccc1N1C(=O)NC(=O)/C(=C/c2ccc3c4c(cccc24)CC3)C1=O | – | – | – | – | 8.9µM | –
Nc1ccc2c3c(cccc13)CC2 | – | – | – | 83 | – | –
C=CCN1C(=O)/C(=C/c2cccs2)C(=O)NC1=S | – | – | – | – | 10µM | –
CCOP1(=O)C=C(Sc2ccc([N+](=O)[O-])cc2[N+](=O)[O-])C(C)(C)O1 (stereo not given) | – | – | – | – | 14µM | –
CN1CCN(c2ccc([N+](=O)[O-])c(N3CCCCC3)c2)CC1 | – | – | – | – | – | –
CN1CCN(c2ccc([N+](=O)[O-])c3cccnc23)CC1 | – | – | – | – | – | -84
Cc1ccc(/C=C2\C(=O)NC(=S)N(c3ccc(F)cc3)C2=O)s1 | – | – | – | – | 10µM | –
NC(Cc1nc2ccccc2[nH]1)c1ccc(Cl)cc1 (stereo not given) | – | – | 11µM | – | – | –
COc1ccc(N2C(=O)/C(=C/c3cccs3)C(=O)NC2=S)cc1 | – | – | – | – | 7.9µM | –
CCN(CC)C(=O)Oc1ccc2cc(Br)ccc2c1 | – | – | ? | – | – | –
Cc1ccc(/C=C2\C(=O)NC(=S)N(c3ccccc3F)C2=O)s1 | – | – | – | – | 13µM | –
COc1ccccc1N1C(=O)NC(=O)/C(=C\c2cnn(-c3ccccc3)c2)C1=O | – | – | – | – | – | ?
C[N+](C)(C)CC#CCOC(=O)Nc1cccc(Cl)c1 | – | – | – | – | 2.7µM | –
NC(=O)C1=CN(C2OC(COP(=O)(O)OP(=O)(O)OC[C@H]3O[C@@H](n4cnc5c(N)ncnc54)[C@H](OP(=O)(O)O)[C@@H]3O)C(O)C2O)C=CC1 (stereo not given in full) | – | · | · | · | – | ·
NC(Cc1ccccc1)c1nc2ccccc2[nH]1 (stereo not given) | – | – | – | – | – | –
SMILES | TrxR1 substrate | mIDH1 inhibitor | BRCA1 expr up | IL-2 act | rTrxR1 inhibitor | Giardia kill
COc1ccc(NC(=O)CCn2cnc3onc(-c4ccc(F)cc4)c3c2=O)cc1OC | – | – | · | · | ? | ·
COc1c(C)cc(Br)cc1C(=O)Nc1ccc(-c2nc3ncccc3o2)cc1 | – | – | · | · | – | ·
CC[C@@H](CO)Nc1nc(NCc2ccccc2)c2ncn(C(C)C)c2n1 | – | · | · | · | – | ·
Cc1ccc(N2CCN(C(=O)c3cn(CC4CCCCC4)nn3)C(C)C2)cc1 (stereo not given) | – | – | 2.5µM | – | – | –
CN(C)[C@@H]1C(=O)C(C(N)=O)=C(O)[C@@]2(O)C(=O)C3=C(O)c4c(O)cccc4[C@@](C)(O)[C@H]3[C@H](O)[C@@H]12 | – | – | – | – | 35µM! | –
Cc1ccc(-c2[nH]c(=S)[nH]c(=O)c2C#N)cc1 | – | – | – | – | ? | –
O=C1NC(=O)N(CCc2ccc(F)cc2)C(=O)/C1=C/c1cccs1 | – | – | – | – | ? | –
O=c1[nH]/c(=C\c2ccc(N(CCCl)CCCl)cc2)c(=O)[nH]/c1=C\c1ccc(N(CCCl)CCCl)cc1 | – | · | – | · | – | ·
C=CCOc1ccc(CC2C(=O)N(C)C(=O)N(C)C2=O)cc1 | – | – | – | – | – | –
C/C=C1/C[C@@H](C)[C@@](C)(O)C(=O)OCC2=CCN3CC[C@@H](OC1=O)[C@@H]23 | – | · | · | · | ? | –
COc1ccc(CNC(=O)c2cnn3c(C)c(Cc4ccc(F)cc4)c(C)nc23)cc1 | – | – | · | · | – | ·
COc1ccc(CC(=O)NC(=S)NNC(=O)COc2c(C)cccc2C)cc1 | – | – | – | – | ? | –
CCS(=O)(=O)Nc1ccc(C2=NN(C(=O)c3ccco3)C(c3ccc(Cl)o3)C2)cc1 (stereo not given) | – | – | – | – | – | –
Cc1ccc(-n2nc3ccc(NC(=O)COc4ccccc4C)cc3n2)cc1 | – | – | · | · | – | ·
On1ccccc1=S | – | – | – | – | ? | –
Cc1ccc(/C=C2\C(=O)NC(=S)N(c3ccc(F)cc3)C2=O)o1 | – | – | – | – | ? | –
CCOC(=O)C1CCN(/C=C2/C(=O)NC(=S)N(c3ccccc3F)C2=O)CC1 | – | – | – | – | – | –
CC(=O)OC1(C)CC(C)C(=O)C(C(O)CC2CC(=O)NC(=O)C2)C1 (stereo not given) | – | – | ? | – | – | ?
N#CC(C#N)=Cc1cccnc1 | – | – | – | – | 14µM | –
N#CC(C#N)=NNc1ccc([N+](=O)[O-])cc1 | ? | – | – | – | 22µM | –
CCN(CC)c1ccc(/C=C2\C(=O)NC(=O)N(CC3CCCO3)C2=O)cc1 (stereo not given) | – | – | – | – | ? | –
Cc1ccc(Cl)cc1N1CCN(C(=O)c2cn(CC(C)C)c(=O)c3c2c2ccccc2n3C)CC1 | – | – | · | · | – | ·
